In PubChem BioAssay AID1794842 (National Center for Advancing Translational Sciences (NCATS), 2023):
Screen size: about 2,800 compounds; fewer than 10 were called active. Calls follow the shape of the dose curve; as a rule, active = well fitted curve in the direction sought with a large enough effect; inconclusive = small, poorly fitted or top-dose-only effect, or another doubt; inactive = no such curve, though single readings can be large or run the other way. Not all results are given here.

molecular target: Metallo-beta-lactamase type 2 (Klebsiella pneumoniae) (UniProt C7C422); experiment: qHTS to identify inhibitors of the New Delhi Metallo-beta-lactamase (NDM): Meropenem screen against the machine-based learning selections.; details: Purified NDM-1, meropenem hydrolysis, absorbance 300 nm; series mostly up to 38.4 µM
Source text: Assay Submitter (PI): James Inglese Ph.D., Patricia Dranchak Ph.D., Mahesh Aitha Ph.D. Assay Development and Screening Technology Laboratory (ADST) National Center for Advancing Translational Sciences (NCATS), Rockville, MD National Institute of Health (NIH), Bethesda, Maryland The metallo-beta-lactamases (MBL) are a main antibiotic resistance mechanism evolved by bacteria. There is an urgent clinical need for MBL inhibitors to mitigate this growing threat. To support a machine-based learning study, qHTS has been used to experimentally test inhibitors identified by prediction tools.
PROTOCOL TABLE (as described by Inglese et al., 2007) SEQUENCE No. (e.g., 1, 2, 3, etc.); […] (e.g., enzyme, Incubation, Reagent, etc.); VALUE; DESCRIPTION Primary Screen 1; NDM-1; 4 uL of 3 nM enzyme [2 nM final] in 50 mM HEPES (pH 7.0), 1 uM […], 0.01% Tween20; Use BioRaptr to dispense into two sets of Aurora black, clear bottom high base 1536-well plates 2; Compounds; 23 nL; Use Pin Tool (Wako) to transfer DMSO control and library compounds in DMSO 3; Incubate; >30 min 4a; Reagent; 2 uL of 50 uM nitrocefin [16.7 uM final] to one set of assay plates 4b; Reagent; 2 uL of 150 uM meropenem [50 uM final] to second set of assay plates 5a; Incubate; 15 min 5b; Incubate; 30 min 6a; Detector; Absorbance at 485 nm (bandwidth = 5 nm, 25 flashes/well) on Tecan Infinity 6b; Detector; Absorbance at 300 nm (bandwidth = 5 nm, 25 flashes/well) on Tecan Infinity NOTES (numbers refer to sequence above) 1; Column 1 of each plate received assay buffer without enzyme and columns 2-48 received enzyme for a final assay concentration of 2 nM. 2; Control plate contained DMSO in columns 1, 2, 3, and 4. 3; Compound interaction with enzyme. 4; Nitrocefin and meropenem substrates were prepared in the same assay buffer as step 1 for a final assay concentration of 16.7 uM and 50 uM, respectively, and added to all wells across respective sets of assay plates. 5; Default reader settings were applied for absorbance read at 485 nm (nitrocefin) or 300 nm (meropenem), bandwidth = 5 nm, 25 flashes/well. References: Inglese J, Shamu CE, Guy RK. 2007. Reporting data from high-throughput screening of small-molecule libraries. Nat Chem Biol. doi:10.1038/nchembio0807-438 Yasgar A, Shinn P, Jadhav A, Auld D, Michael S, Zheng W, Austin CP, Inglese J, Simeonov A. 2008. Compound Management for Quantitative High-Throughput Screening. J Lab Autom 13:79 - 89. doi:10.1016/j.jala.2007.12.004

Metallo-beta-lactamase type 2 (Klebsiella pneumoniae), sequence (C7C422 whole entry, looked up): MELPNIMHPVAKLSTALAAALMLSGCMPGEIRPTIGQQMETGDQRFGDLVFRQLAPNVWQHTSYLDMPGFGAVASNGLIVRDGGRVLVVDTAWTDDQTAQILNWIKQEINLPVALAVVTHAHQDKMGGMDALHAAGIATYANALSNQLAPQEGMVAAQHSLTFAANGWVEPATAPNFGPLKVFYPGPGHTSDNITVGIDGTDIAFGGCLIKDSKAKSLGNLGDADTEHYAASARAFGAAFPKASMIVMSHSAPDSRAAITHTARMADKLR

outcome, inactive:
C[C@@H](NS(=O)(=O)c1ccccc1)c1onc(-c2cccnc2)c1C(=O)O
C#CCN(C)CC[C@@H]1CC[C@H](O)[C@@H](C(=O)N(C)Cc2ccccc2)O1
COCc1cc(C[C@@H]2CC[C@H](O)[C@@H](CNC(=O)C(C)(C)C)O2)no1
O=C(NC[C@H]1Cn2c(-c3ccccc3)cnc2CO1)C1CCOCC1
O=C(NCc1ccccc1)O[C@H]1COCCN(c2nc3ccccc3o2)C1
O=C(Cc1ccccc1)Nc1ccc([C@@H](O)[C@H]2COCC(=O)N2CC2CC2)cc1
CC[C@@]1(C(=O)O)C[C@H](C(=O)NC(CO)CO)[C@H](c2ccc(OC)cc2)N1C
O=C(CN1CC2CC(C1)[C@H]1CCCC(=O)N1C2)NCc1cc(F)ccc1F (some centres not stated)
NCCn1cc(C(=O)NCC(O)c2ccccc2C(F)(F)F)nn1 (configuration not stated)
C[C@@H](NC(=O)c1cccs1)c1onc(-c2ccc(F)cc2)c1C(=O)O
O=[N+]([O-])c1cccc(-c2noc([C@@H]3C[C@@H](O)CN3Cc3ccccc3)n2)c1
CC(C)c1noc(-c2cccn3c(CNC(=O)c4cccc5[nH]ccc45)nnc23)n1
CN(C)c1nccnc1OC1CCN(C(=O)CCCc2ccccc2)C1 (configuration not stated)
Cc1cc(C(=O)NCCc2csc(-c3cccnc3)n2)cc(S(N)(=O)=O)c1C
CC1(C)[C@H](Cc2cc(CCO)on2)C[C@@H]1N(S(C)(=O)=O)S(C)(=O)=O
CC(C)CCN1CCNC(=O)C1CC(=O)N(Cc1nccs1)C1CC1 (configuration not stated)
Cn1c(CN2CCOCC2)nnc1C1CCN(c2ncccc2C#N)CC1
CCCCNC(=O)c1cccc(CN2C(=O)CC(c3ccccc3C)C(C(=O)OCC)=C2C)c1 (configuration not stated)
Cn1cnc2cc(-c3ccc(CO)cc3)cc(C(=O)NCc3cccnc3)c21
Cc1cc(F)ccc1OC1CN(Cc2ccc(F)cc2)C1
COc1ccc(-c2noc([C@@H]3Cc4nc[nH]c4CN3Cc3ccc(NC(C)=O)cc3)n2)cc1
CC1(C)C[C@H](NC(=O)c2ccccc2)[C@@]2(CCC(=O)NCCN3CCOCC3)CC[C@](C)(O)C[C@@H]12
CC(C)(C)c1ccc(C(=O)Nc2nc3c(s2)C[C@@H]2[C@](C)(CO)[C@H](O)CC[C@@]2(C)[C@@H]3CC(=O)NC2CC2)cc1
O=C(COc1ccccc1Cl)N1CCCC(O)(CN2CCCC2)C1 (configuration not stated)
COCC(=O)NC[C@@H]1C=C(C)[C@H](CC(=O)Nc2ccccn2)C[C@H]1C(C)C
Cc1cnccc1N1CCCN(C(=O)c2cccc(C3CCCNC3)c2)CC1 (configuration not stated)
COC(=O)[C@@H]1Cc2ncn(C)c2CN1C(=O)c1ccc(-c2ccccc2)cc1
NC(=O)[C@H](Cc1cccs1)NC(=O)C1=C[C@@H](NC(=O)c2ccc(F)c(Cl)c2)[C@@H](O)[C@H](O)C1
COc1ccc(CN2CCNc3cc(Nc4cccnc4)ncc3C2)cc1O
CN1C[C@H](NCc2cccc(Cl)c2)CCC[C@@H](C(=O)NC2CC2)CC1=O
COc1ccc(CCC(=O)N2CCC(N3CC4CC(C3)[C@H]3CCCC(=O)N3C4)CC2)cc1 (some centres not stated)
COC[C@H]1CCCN1C(=O)C[C@@H]1O[C@H](CNS(C)(=O)=O)[C@@H](O)[C@H]1O
CN[C@@H](CO)C(=O)NCc1nc(-c2cccc(F)c2)c(-c2ccccn2)[nH]1
COc1ccc(-c2nc3ccncc3[nH]2)cc1
CC(=O)N1CCC(N[C@H]2CC(C)(C)[C@@H]3C[C@@](C)(O)CC[C@]23CCC(=O)NCCN2CCOCC2)CC1
CC(O)CNS(=O)(=O)c1cccc(C(=O)Nc2cccc3c2CCC3)c1 (configuration not stated)
COCCN1C(=O)CCc2cc(NC(=O)c3ccc(C)c(C)c3)ccc21
OC[C@H]1CCN(c2ccnc3c(C(F)(F)F)cccc23)C[C@H]1O
CC1CCN([C@@H]2[C@H](O)[C@H](CO)O[C@@H]2CNC(=O)c2ccccc2)CC1
CC(=O)N1CCC(N2C[C@@H]3OCC(=O)N[C@@H]3C2)CC1
NC(=O)c1cccc(-c2n[nH]c3c2CC(=O)N(CC2CCOCC2)C3)c1
O=c1c2nc(-c3cccc(O)c3)ccc2ncn1Cc1ccccn1
Cc1cc(C(=O)N[C@H]2[C@H](O)[C@H](O)C[C@@H]2c2cccnc2)no1
COc1ccc(F)c(CN2CCCC(O)(CN(C)Cc3cc(C)on3)C2=O)c1 (configuration not stated)
O=C(Nc1cccnc1)c1ccnc(-c2nnc3ccc(Nc4ccccc4)nn23)c1
CCc1nc2c(c(-c3ccc(Cl)cc3)n1)CCN(Cc1ccc(F)cc1)CC2
COCc1cn(C[C@H]2C[C@@H](NCc3nccs3)[C@H](O)[C@@H]2O)nn1
NC(=O)[C@H](Cc1cccs1)NC(=O)C1=C[C@@H](NC(=O)NC2CCCCC2)[C@@H](O)[C@H](O)C1
CC(C)C1CN(C(=O)c2ccccc2-c2ncc[nH]2)CCC(=O)N1CC1CC1 (configuration not stated)
COC(=O)[C@H]1CN(C(C)=O)CCN1C(C)=O
O=C(Cc1csc(-c2ccccc2)n1)N[C@H](c1ccccn1)C1CC(O)C1 (some centres not stated)
Cc1cn(CC(=O)NC2CCOC3(CCOCC3)C2)c(=O)[nH]c1=O (configuration not stated)
O=C1CN(C(=O)[C@H]2CN(Cc3ccccc3)C[C@H]2C(=O)O)CCN1
Cc1noc(C2CC3(CCN(C(=O)C4CCC4)CC3)CN2C)n1 (configuration not stated)
Cc1ncsc1CCC(=O)N[C@@H]1CCOC[C@H]1OCC(=O)O
Cc1cc2c(cc1C(=O)N[C@H](c1ccccn1)C1CC(O)C1)OCCO2 (some centres not stated)
Cc1ccn2c(C(=O)N3CCCC(c4[nH]ncc4-c4ccccc4)C3)nnc2n1 (configuration not stated)
c1cncc(Nc2cc3c(cn2)CN(Cc2ccsc2)CCN3)c1
CC[C@@]1(O)CCN(C(=O)c2cccc(CCC(C)(C)O)c2)C[C@H]1O
O=C(c1ccoc1)N1CCCC(CCc2ccc(F)c(F)c2)C1 (configuration not stated)
Cc1cc(C)c(CNC(=O)c2nc(-c3cccc(O)c3)cc3[nH]ccc23)c(=O)[nH]1
COc1ccc(C(=O)NC[C@H]2O[C@@H](CC(=O)N3CCN(c4ccccc4OC)CC3)[C@H](O)[C@@H]2O)cc1
COc1ccc(CN2C(=O)[C@@H]3C[C@@H](O)CN3C3(CN(C4CCC4)C3)C2=O)cc1
O=C(Cc1ccccc1Cl)N1CCC(Cc2nc(-c3ccc(F)cc3)no2)CC1
Cc1[nH]c2c(c1C(=O)N1CCCC(CCc3ccc(F)cc3)C1)C(=O)CCC2 (configuration not stated)
O=C(c1ccccc1Cl)N1CCC2(CC1)Cc1ccccc1NC2=O
Cc1ccc(C(=O)NC2CCN(c3cn[nH]c(=O)c3)CC2)cc1C
O=C(NC1CCCCC1)O[C@@H]1CO[C@H]2[C@@H]1OC[C@@H]2NS(=O)(=O)c1ccc(Cl)cc1
O=C(Nc1ccc(C2(C(=O)NCc3ccco3)CCCCC2)cc1)C1CC1
CN1Cc2ccc(NCc3ccccc3)nc2C(C)(C(=O)NCCc2cnc[nH]2)C1 (configuration not stated)
CN1c2cccnc2CN(Cc2cccc(Cl)c2)CC[C@H]1CO
COc1ccc2nc(C[C@@H]3C[C@@H](C(C)C)[C@H](CNC(=O)Nc4ccc(F)cc4)C=C3C)[nH]c2c1
COc1ccc(C(=O)N2C[C@@H]3OCC(=O)N(Cc4nccn4C)[C@@H]3C2)cc1
COc1ccccc1CN1CC(c2noc(-c3ccc(C)cc3C)n2)CC1=O (configuration not stated)
COc1ccccc1-c1ccc2ncc(Nc3cccc(N[S+](C)(=O)[O-])c3)n2n1
Cc1nccn1-c1ccccc1CNC1CCC2(CCNCC2)CC1
COC(=O)[C@H](NC(=O)[C@@H]1C[C@@H](NS(=O)(=O)c2cccc(C(F)(F)F)c2)CCN1C(=O)CCC(=O)O)C(C)C
C=CCNC(=O)[C@@H]1Cc2cn(Cc3ccncc3)c3cccc(c23)[C@H](CC(C)C)N1
COc1cccc(CN2C[C@@H]3C(C(=O)O)[C@@H]3C2)c1OCCn1ccnc1 (some centres not stated)
COC(=O)CO[C@@H]1CO[C@H]2[C@@H]1OC[C@@H]2NC(=O)Nc1cccc(C(F)(F)F)c1
c1cc(-c2n[nH]c(CNC3CCC4(CCNCC4)CC3)n2)ccn1
COCC(=O)N1CCc2nc(N(C)CCc3ccncc3)[nH]c(=O)c2CC1
O=C1CC(C(=O)O)C2(CCN(c3cc(C(=O)O)c4ccccc4n3)CC2)N1 (configuration not stated)
O=C1Nc2ccc(/C=C/c3ccccc3)cc2C(=O)N2CC[C@H](NS(=O)(=O)c3cccs3)[C@@H]12
COC(=O)c1ccc2nc(C[C@@H]3C[C@@H](C(C)C)[C@H](CNCc4ccccc4F)C=C3C)[nH]c2c1
CCCCc1cc(C[C@@H]2C[C@H](NC(=O)NCC)C2(C)C)no1
COCC(=O)N1CC[C@@H](CC(=O)O)[C@@H](CC2=NCCc3cc(OC)ccc32)C1
O=C(Nc1cccnc1)N1CCOC[C@H](Oc2ccccc2)C1
c1c(CC2CCCCC2)nnn1[C@H]1CO[C@H]2[C@@H]1OC[C@@H]2NCC1CCCCC1
O=C(Nc1ccc(F)cc1)N1C[C@@H]2OCC(=O)N(Cc3ccc(OC(F)(F)F)cc3)[C@@H]2C1
O=C(Nc1ccc(Oc2ccccc2)cc1)N[C@H]1CO[C@H]2[C@@H]1OC[C@H]2OC(=O)Nc1cccc(C(F)(F)F)c1
Cc1cc(C(=O)N[C@@H]2C[C@H](Cn3cc(C4CC4)nn3)[C@@H](O)[C@H]2O)no1
